About 3,200 (25%) of roughly 13,000 compounds showed an effect of 50% or more. The list shows a part of the results.

In this assay the test system is P. falciparum stage V gametocytes. Also on record: BacTiter-Glo ATP luminescence viability of purified stage V gametocytes in 384-well plates, per cent inhibition versus DMSO. The conditions noted are these: 48 h, 5 µM; inhibitor.
In the case of `COCCCC1C(=O)OC2CCCC21` (centres unmarked) [TCMDC-131981], the “% Inhibition” value was 9.495%.
For the compound `CCOc1cc(C(=O)NCCCN2CCCCC2C)ccc1-c1nc2ccc(Cl)cc2[nH]1` (centres unmarked) [TCMDC-140915], the “% Inhibition” value is 4.733%.
Take `O=S(=O)(c1cc(Cl)c(Cl)cc1Cl)N1CCCCC(c2ccc(C(F)(F)F)cc2)=N1` [TCMDC-134542]: the “% Inhibition” value is recorded as -0.152%.
Next, `CCOc1cccc(C(=O)Nc2ccc(-c3nc4ccccc4[nH]3)cc2)c1` [TCMDC-123752]: 24.98%; `COC(=O)c1ccc2c(-c3nc4ccc(OC)cc4[nH]3)c[nH]c2c1` [TCMDC-135457]: 32.14%.
`CCC1N=C(N)N=C(N)N1OCc1ccc(Cl)c(Cl)c1` (stereo not drawn) [TCMDC-131593]: the “% Inhibition” value was 19.76%.
Turning to `Fc1ccc(C(OCC2CCCN(Cc3cccc4cccnc34)C2)c2ccc(F)cc2)cc1` (stereo not drawn) [TCMDC-136044], the “% Inhibition” value was -14.61%.
For the compound `Cc1nc(N2CCC(C)CC2)c2c3c(sc2n1)CCCC3` [TCMDC-125646], the “% Inhibition” value is given as 3.329%.
Take `O=C(NCC1CCC(CNCCCc2ccccc2)CC1)c1cc(Cl)cc(Cl)c1` (stereo not drawn) [TCMDC-140679]: the “% Inhibition” value is on record as -14.35%.
Consider `CC1(C)N=C(N)N=C(N)N1OCc1ccc2ccccc2c1` [TCMDC-125513], for which the “% Inhibition” value is listed as 17.08%.
With `CC(C)(CNCc1ccc(Cl)c(Cl)c1)c1nc(-c2ccc(Cl)c(O)c2)c(-c2ccncc2)[nH]1` [TCMDC-140688], the “% Inhibition” value came out at 78.8%.
As for `CCC(CC)C(CC(=O)NC(C)(C)CCc1ccccc1OC)Nc1ccc(C#N)c2ccccc12` (stereo not drawn) [TCMDC-132308], the “% Inhibition” value is 3.423%.
Take `CC1(C)N=C(N)N=C(N)N1OCCCCCOc1ccccc1` [TCMDC-131319]: the “% Inhibition” value is reported as -2.033%.
Regarding `O=C(NCc1cccc2ccccc12)C1CCCN(C(=O)c2ccc(O)c(-c3ccc(Cl)c(Cl)c3)c2)C1` (stereo not drawn) [TCMDC-140894], the “% Inhibition” value was found to be 15.24%.
Take `COc1ccc(-c2ccc(NC(=O)c3cccc(Cl)c3)cc2)cc1CN1CCC(O)CC1` [TCMDC-133334]: the “% Inhibition” value came to 46.17%.
For `CCN(CC)c1nc(Nc2cc(C)ccc2C)nc(Nc2ccccc2O)n1` [TCMDC-125766] the value was -38.82%; for `COc1cccc(C=Cc2nc(=O)c3ccccc3o2)c1OC` [TCMDC-124577], 34.84%.
As to `CCN(CC)CCCC(C)Nc1ccnc2ccc(OC)cc12.Cl.O` (centres unmarked) [TCMDC-123888], the “% Inhibition” value was 15.61%.
As to `COc1cc2nc(N3CCC(CNC(=O)c4ccc(-c5ccc(-c6noc(C)n6)cc5C)cc4)CC3)nc(N)c2cc1OC` [TCMDC-138155], the “% Inhibition” value is given as 105.9%.
Take `N#Cc1cccc(CN2CCCN(Cc3ccc(C(=O)Nc4ccc(Cl)cc4)cc3)CC2)c1` [TCMDC-136403]: the “% Inhibition” value was found to be 58.71%.
For `CC(C)(C)c1ccc(CN2CCC(CNC(=O)c3cc(-c4ccccc4Cl)cs3)C2)cc1` (stereo not drawn) [TCMDC-134445], the “% Inhibition” value is 95.91%.
Next, `CC[C@H]1CN2CC[C@@H]1C[C@H]2[C@H](O)c1cc(N2CCC(O)(c3ccc(Cl)cc3)CC2)nc2ccc(OC)cc12` [TCMDC-141439]: 74.49%.
For the compound `Clc1ccc2c(NN=Cc3cccnc3)ccnc2c1` [TCMDC-123968], the “% Inhibition” value was -19.33%.
On to `COc1ccc2nc(C)cc(NC3Cc4ccccc4C3)c2c1.Cl` [TCMDC-138978], for which the “% Inhibition” value is recorded as 40.25%.
`COc1c(C)cc(I)cc1CNCCCNc1cc(=O)c2ccccc2[nH]1` [TCMDC-140056]: the “% Inhibition” value is listed as -89.66%.
For `Cc1c(C(C)(C)C)ccc2nc(N)nc(N)c12` [TCMDC-137831], the “% Inhibition” value is on record as -39.39%.
Next, `N#Cc1cncc(-c2nc3c(N4CCC(N5CCCC5)CC4)cccc3n2CCNCc2ccccc2)c1` [TCMDC-133547]: 94.76%; `Cc1[nH]c(C)c(-c2ccc(-c3ccc(C(F)(F)F)cc3C(F)(F)F)nc2)c(=O)c1Br` [TCMDC-136013]: 70.39%; `CS(=O)(=O)Cc1ccc(Nc2nccc(N3CCCc4cc(NC(=O)Nc5cccc(C(F)(F)F)c5)ccc43)n2)cc1` [TCMDC-134309]: 69.84%.
With `CC1(C)CN(CCC2CCC(NC(=O)/C=C/c3ccccc3F)CC2)Cc2ccc(C#N)cc21` (stereo not drawn) [TCMDC-139501], the “% Inhibition” value was 15.62%.
`Cn1cnc(CCNC(=O)c2ccc(-c3ccc(-c4nc5cc(F)ccc5[nH]4)cc3)cc2)c1` [TCMDC-132491]: the “% Inhibition” value is on record as 5.885%.
In the case of `O=C(CCc1cnc[nH]1)Nc1cccc(-c2ccc(-c3nc4ccc(F)cc4[nH]3)cc2)c1` [TCMDC-132154], the “% Inhibition” value is given as 23.15%.
For the compound `Cc1c(CCC#N)c(NCc2ccccc2)n2c(nc3ccccc32)c1C#N` [TCMDC-123759], the “% Inhibition” value was determined as 74.35%.
As to `O=C(c1ccccc1[N+](=O)[O-])N(Cc1ccccc1)c1ccccn1` [TCMDC-125748], the “% Inhibition” value was found to be 16.59%.
Regarding `O=C(CCCCCNC(=O)c1ccc(O)c(-c2ccc(Cl)c(Cl)c2)c1)NCCN1CCOCC1` [TCMDC-140848], the “% Inhibition” value is given as 9.445%.
On to `CS(=O)(=O)Nc1cccc(-c2cnc3[nH]cc(-c4ccc(C(=O)O)c(F)c4)c3c2)c1` [TCMDC-136221], for which the “% Inhibition” value is on record as 80.96%.
For `OC1(c2ccccc2)CCN(Cc2cccc(-c3c[nH]c4nc(NC5CCCC5)ncc34)c2)C1` (centres unmarked) [TCMDC-133775], the “% Inhibition” value is recorded as -50.17%.
For `Cc1noc(C)c1-c1cccc(CNCc2ccc(-c3ccc(-c4nc5cc(F)ccc5[nH]4)cc3)cc2)c1.O=C(O)C(F)(F)F` [TCMDC-133057] the value was 12.39%; for `CCCc1cc(NCC)nc(Nc2ccc(F)cc2)n1` [TCMDC-134011], 18.21%.
For `O=C(NCCCCN1CC=C(c2ccc3c(c2OCc2ccccc2)CCCC3)CC1)c1ccc(-c2ccc(C(F)(F)F)cc2)cc1` [TCMDC-138746] the value was -33.61%.
For `CCCCCN1CCCN(Cc2cccc(NC(=O)c3cc4ccccc4s3)c2)CC1` [TCMDC-141872] the value was 97.12%; for `CN1CCN(c2ccc(Nc3nccc(-c4cnn5ncccc45)n3)cc2Cl)CC1` [TCMDC-138688], 55.04%.
As to `O=C(/C=C/c1ccc(Cl)c(Cl)c1)NCCCCCN1CCCN(C(=O)Nc2cc(F)cc(F)c2)CC1` [TCMDC-135751], the “% Inhibition” value is -53.24%.
Take `CC(C)CNC(=O)c1cncc(-c2ccc(CN(C)C3CCN(C)CC3)cc2)c1` [TCMDC-134235]: the “% Inhibition” value is listed as 31.51%.
Turning to `CN1CCN(Cc2cccc(-c3cc4nccc(Nc5ccc(Oc6ccccc6)cc5)c4cc3Cl)c2)CC1` [TCMDC-138460], the “% Inhibition” value is on record as 0.7486%.
Next, `CC(C)Cn1ccc2c3c(N)nc(N)nc3ccc21` [TCMDC-137997]: 21%; `CN1CCN(CCCN(Cc2cccc(-c3ccc(CNCc4ccc5c(c4)OCO5)cc3)c2)C(=O)Nc2ccccc2)CC1` [TCMDC-140596]: 57.54%; `COc1cc(Cc2cnc(N)nc2N)ccc1OCC(=O)Nc1ccc(C)cc1` [TCMDC-138679]: 5.317%.
In the case of `CN1CCN(c2ccnc3ccc(NC(=O)N(C)c4ccc(Cl)c(Cl)c4)cc23)CC1` [TCMDC-139453], the “% Inhibition” value is recorded as 8.724%.
Turning to `COc1ccccc1NC(=O)CSc1nc2cccnc2n1-c1ccccc1OC` [TCMDC-123645], the “% Inhibition” value amounted to 66.58%.
In the case of `CNC(=O)C(C)N(c1ccc(Cl)cc1)c1nc(C(C)(C)C)cs1` (centres unmarked) [TCMDC-125380], the “% Inhibition” value was 52.18%.
In the case of `O=C(NC1CCCCN(Cc2ccccc2O)C1)c1cccc(C(F)(F)F)c1` (centres unmarked) [TCMDC-141743], the “% Inhibition” value worked out at 0.3319%.
Take `CN(C)Cc1cccc(-c2cnc(N)c(-c3nc4ccc(S(C)(=O)=O)cc4[nH]3)c2)c1` [TCMDC-133721]: the “% Inhibition” value is recorded as 43.08%.
Regarding `Cc1sc2nc(CN3CCCC3)nc(-n3c(NCCO)nc4ccccc43)c2c1C` [TCMDC-124811], the “% Inhibition” value is listed as 45.04%.
With `CC(=O)Nc1ncc(C(=O)Nc2cccc(-c3cccc(-c4nc5ccccc5[nH]4)c3)c2)s1` [TCMDC-136911], the “% Inhibition” value stood at 11.96%.
As for `Cc1nc2ccc3ccc(CNc4ccc(C#N)cc4)cc3c2c(=O)[nH]1` [TCMDC-137846], the “% Inhibition” value was determined as -36.65%.
Regarding `O=C(Nc1cccc(CN2CCN(C(=O)c3cccc(F)c3)CC2)c1)c1ccco1` [TCMDC-136324], the “% Inhibition” value was 35.66%.
Next, `COc1cc(NC(=O)CCCCCCCCN2CCN(C)CC2)c2ncccc2c1` [TCMDC-138212]: 0.271%; `CN1CCC(N(C)c2nccc(N3CCN(Cc4cncn4Cc4ccccc4)CC3)n2)CC1` [TCMDC-125095]: -8.441%.
`CCCCC(CC)C(=O)C(NC(=O)[C@H](CSC(c1ccccc1)(c1ccccc1)c1ccccc1)NC(=O)OC(C)(C)C)C(=O)OC` (some centres unmarked) [TCMDC-138083]: the “% Inhibition” value is given as 0.3187%.
As for `COC(=O)c1ccc2nc(-c3ccc(/C=C/C(=O)NC4CCN(Cc5ccccc5)CC4)cc3)[nH]c2c1` [TCMDC-140446], the “% Inhibition” value is reported as 84.95%.
Take `CC(Sc1n[nH]c(-c2ccccc2Br)n1)C(=O)Nc1ccc(F)cc1` (stereo not drawn) [TCMDC-125115]: the “% Inhibition” value is -62.46%.
Consider `O=C(Nc1cccc(-c2nc3ccccc3[nH]2)c1)c1cccc(NC(=O)c2ccco2)c1` [TCMDC-125185], for which the “% Inhibition” value was found to be 18.17%.
Consider `COc1ccc(-c2cnc(N)c(-c3ccc(O)c(OC)c3)c2)cn1` [TCMDC-133350], for which the “% Inhibition” value is 11.39%.
Regarding `Cc1ccc2nc(C)cc(N/N=C/c3ccccc3[N+](=O)[O-])c2c1` [TCMDC-123975], the “% Inhibition” value is given as -3.364%.
On to `Cc1ccc(NC(=O)N2CCCN(CCCCCNC(=O)/C=C/c3ccc(Cl)c(Cl)c3)CC2)cc1` [TCMDC-135744], for which the “% Inhibition” value is -49.55%.
`O=C(Nc1cccc(Cl)c1)N[C@H]1CCN(Cc2ccc(OCCCN3CCCCC3)cc2)C1` [TCMDC-141788]: the “% Inhibition” value is on record as 103.5%.
Next, `NCc1cccc(-c2ccc(CNC3CCN(Cc4ccccc4)CC3)cc2)c1` [TCMDC-140486]: 46.75%; `CCc1ccc(CN2CCC(CNC(=O)c3cc(-c4cccc(Cl)c4)cs3)C2)cc1` (centres unmarked) [TCMDC-134434]: 86.46%; `CC(C)CCN1CCC(Oc2ccc(NC(=O)c3ccco3)cc2Cl)CC1` [TCMDC-133976]: 100.7%.
On to `COc1ccc(CN2CCC(CN3CC4(OC3=O)c3ccccc3-c3ccccc34)C2)c(O)c1` (centres unmarked) [TCMDC-136069], for which the “% Inhibition” value amounted to 30.12%.

The % Inhibition is the relative decrease from the control value, in per cent.

For the origin of these results see PMC4552634, “A New Set of Chemical Starting Points with Plasmodium falciparum Transmission-Blocking Potential for Antimalarial Drug Discovery” (PLoS ONE, 2015).
